Rows were chosen to be rich in hits. Some 8.1% of all compounds tested hit in one or more screens of this group.
KB-3-1 tox: qHTS assay for MDR1-selective chemotherapeutics: Primary screen using the parental adenocarcinoma cell KB-3-1; KB-3-1 viability, CellTiter-Glo ATP luminescence, 72 h; AID 1347075, 2019; hit rate 1.4% among 400,000; Potency, µM (highest dose often 46.1 µM), hits mostly cytotoxic; also: % is scaled to controls: 0 for no effect and ±100 for the full control effect; nearly all actives have a fitted effect of over 60% in size
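Luminescent ATP read-out (CellTiter-Glo) measures survival of drug-naive KB-3-1 cells after 72 h compound exposure at 37 °C. Titration series was screened from lowest to highest concentration, with DMSO vehicle plates as background controls.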
SW480 rerep: A quantitative high throughput screen for small molecules that induce DNA re-replication in SW480 colon adenocarcinoma cells; SW480 DNA re-replication, Hoechst DNA content imaging, 48 h; Potency, µM (top dose mostly 46.1 µM), inactives show at the highest dose re-replication activation, actives largely listed as activators; hit rate 1.8% among 340,000; also: % of control where 0% means no effect; nearly all actives have a fitted effect of over 55% in size
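Readout is total intensity of Hoechst-stained nuclei, excited at 405 nm and collected at 500-530 nm. Compound treatment lasted 48 hr at 37 C in 5% CO2 before staining.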
MCF10A rerep: A quantitative high throughput screen for small molecules that induce DNA re-replication in MCF 10a normal breast cells | MCF 10A DNA re-replication, Hoechst nuclear intensity, 48 h | Potency, µM (highest dose often 46.1 µM), inactives show top-dose activity, positive = re-replication, actives largely listed as activators | hit rate 2.9% among 350,000 | AID 624296, 2012; also: % of control where 0% means no effect; nearly all actives have a fitted effect of over 50% in size
ELG1 DNA repair: qHTS screen for small molecules that inhibit ELG1-dependent DNA repair in human embryonic kidney (HEK293T) cells expressing luciferase-tagged ELG1; hit rate 2.3% among 330,000; HEK293T ELG1-luciferase reporter, luminescence, 16 h; DNA damage induced by 5-fluorouridine; AID 504467, 2011; Potency, µM (titrated, usually from 46.1 µM), without a hit: at the top dose activity change, negative = inhibition, actives largely listed as inhibitors; also: % is scaled to controls: 0 for no effect and ±100 for the full control effect; nearly all actives have a fitted effect of over 55% in size
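DMSO vehicle served as the neutral condition. Each well held 2,000 cells given 5-fluorouridine plus compound; after 16 hr at 37 °C/5% CO2, ONE-Glo was added and luciferase measured 30 min later.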
KB-V1 MDR tox: qHTS assay for MDR1-selective chemotherapeutics: Primary screen using the drug-selected MDR subline cells KB-V1. KB-V1 MDR cells viability, CellTiter-Glo, 72 h. Potency, µM (highest dose often 46.1 µM), usual class: cytotoxic. hit rate 3.4% among 400,000. AID 1347076, 2019; also: % is scaled to controls: 0 for no effect and ±100 for the full control effect; nearly all actives have a fitted effect of over 60% in size
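Drug-selected KB-V1 cells, grown in DMEM lacking phenol red with 10% FBS, receive compound titrations; after three days at 37 degrees C, surviving cell ATP is quantified by CellTiter-Glo luminescence and responses normalized and curve-fitted.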
An asterisk follows results filed as active. Calls follow the shape of the dose curve; as a rule, active = well fitted curve in the direction sought with a large enough effect; inconclusive = small, poorly fitted or top-dose-only effect, or another doubt; inactive = no such curve, though single readings can be large; an effect the other way counts as inactive or inconclusive. Potency is read from the fitted curve at half-maximal effect.

`COc1ccc(N2CCN(C(=O)CN(CCc3ccccc3)S(C)(=O)=O)CC2)cc1` gave KB-3-1 tox inactive, SW480 rerep 10.5%, MCF10A rerep 13.5%, ELG1 DNA repair inconclusive and KB-V1 MDR tox inconclusive.
CCOC(=O)N1CCN(C(=O)COC(=O)Cc2ccc(Cl)cc2)CC1 was read as KB-3-1 tox inactive, SW480 rerep -26.4%, MCF10A rerep inconclusive, ELG1 DNA repair 1.8% and KB-V1 MDR tox inactive.
O=C(CSc1ccc(Br)c2cccc(Cl)c12)Nc1ccc(S(=O)(=O)Nc2nccs2)cc1 was read as KB-3-1 tox inactive, SW480 rerep 29.7%, MCF10A rerep inconclusive, ELG1 DNA repair 1.5% and KB-V1 MDR tox inactive.
For COc1ccc(C(=O)Cn2c(C)nc([N+](=O)[O-])c2Br)cc1 the results were KB-3-1 tox inconclusive, SW480 rerep 4.6%, MCF10A rerep inconclusive, ELG1 DNA repair inconclusive and KB-V1 MDR tox inactive.
`COC(=O)[C@@H](NC(=O)NCCC1=CCCCC1)C(C)C` gave KB-3-1 tox inactive, SW480 rerep -7.5%, MCF10A rerep -0.5%, ELG1 DNA repair 6.0% and KB-V1 MDR tox inactive.
Screening CC1=Nc2cc(C(=O)NCC3CCCO3)ccc2Sc2ccc(Br)cc21 (stereo not given) returned KB-3-1 tox 11.6µM*, SW480 rerep inconclusive, MCF10A rerep 18.4µM*, ELG1 DNA repair inconclusive and KB-V1 MDR tox 6.51µM*.
For CCOC(=O)c1nn(-c2ccccc2)c(C#N)c1NC(=O)c1nn(CC)cc1Br the results were KB-3-1 tox inactive, SW480 rerep 15.8%, MCF10A rerep 7.8% and KB-V1 MDR tox inactive.
`COC(=O)C1=C(Nc2ccc(C)cc2)C=C(C)C(C(=O)OC)C1c1ccc(OC)cc1` (stereo not given) gave KB-3-1 tox inactive, SW480 rerep 14.6µM*, MCF10A rerep inconclusive, ELG1 DNA repair -0.6% and KB-V1 MDR tox inactive.
Screening CC(C)(C)NC(=O)C(c1ccncc1)N(Cc1ccco1)C(=O)c1ccc(-c2ccccc2)[nH]1 (stereo not given) returned KB-3-1 tox inactive, SW480 rerep inconclusive, MCF10A rerep 20.6µM*, ELG1 DNA repair inconclusive and KB-V1 MDR tox inconclusive.
Cc1cc(C)c(NC2=CC(=O)CC(C)(C)C2)c(C#N)c1 was read as KB-3-1 tox inactive, SW480 rerep 0.9%, MCF10A rerep 1.2%, ELG1 DNA repair 3.6% and KB-V1 MDR tox 23.1µM*.
CCCc1nc2ccc(NC(=O)NCCC(=O)OCC)cc2c(=O)n1Cc1ccc(Cl)cc1 was read as KB-3-1 tox inactive, SW480 rerep 6.3%, MCF10A rerep 9.1%, ELG1 DNA repair 20.6µM* and KB-V1 MDR tox inconclusive.
For COc1ccc(-n2nc(C(=O)NCC(=O)N3CCN(c4ccccc4OC)CC3)c3ccccc3c2=O)cc1OC the results were KB-3-1 tox inactive, SW480 rerep 0.0%, MCF10A rerep -3.1%, ELG1 DNA repair 16.4µM* and KB-V1 MDR tox inconclusive.
CC1=C(C(=O)OCC(C)C)C(c2ccc(Br)s2)NC(=O)N1 (stereo not given) was read as KB-3-1 tox inactive, SW480 rerep -3.4%, MCF10A rerep 3.8%, ELG1 DNA repair -6.3% and KB-V1 MDR tox inactive.
For CCOc1ccc(CCNC(=O)COC(=O)c2cc([N+](=O)[O-])ccc2N2CCOCC2)cc1OCC the results were KB-3-1 tox inactive, SW480 rerep -31.6%, MCF10A rerep -6.9%, ELG1 DNA repair 18.3µM* and KB-V1 MDR tox inactive.
For COC(=O)N/N=C/c1cc(Cl)cc(Cl)c1OCc1ccc(F)cc1 the results were KB-3-1 tox inactive, SW480 rerep inconclusive, MCF10A rerep 0.1%, ELG1 DNA repair -8.4% and KB-V1 MDR tox 23.1µM*.
`COc1ccc(C(c2nnnn2Cc2ccccc2)N2CCN(c3nc4ccccc4s3)CC2)cc1OC` (stereo not given) gave KB-3-1 tox inactive, SW480 rerep inconclusive, MCF10A rerep inconclusive, ELG1 DNA repair inconclusive and KB-V1 MDR tox inactive.
COc1ccccc1CCn1cnc(-c2ccc(OC)c(OC)c2)c1C(C)C was read as KB-3-1 tox inconclusive and KB-V1 MDR tox inactive.
For CCCCC(C(=O)NC(C)(C)C)N(Cc1ccccc1Cl)C(=O)c1snc(C(N)=O)c1N (stereo not given) the results were KB-3-1 tox inactive, SW480 rerep -3.1%, MCF10A rerep inconclusive, ELG1 DNA repair -25.1% and KB-V1 MDR tox inactive.
Screening N#CCCn1cc(/C=N/O)c(-c2cccc([N+](=O)[O-])c2)n1 returned KB-3-1 tox inactive, SW480 rerep 27.9%, MCF10A rerep 9.8%, ELG1 DNA repair -2.9% and KB-V1 MDR tox inactive.
For CCOC(=O)c1c(C)nc2sc(C(N)=O)c(N)c2c1-c1ccc(OC)cc1 the results were KB-3-1 tox inactive, SW480 rerep 1.9%, MCF10A rerep 8.8%, ELG1 DNA repair 13µM* and KB-V1 MDR tox inconclusive.
Cc1csc(SC(C)C(=O)NCc2ccc3c(c2)OCO3)n1 (stereo not given) was read as KB-3-1 tox inactive, SW480 rerep -2.1%, MCF10A rerep -2.0%, ELG1 DNA repair 15.3% and KB-V1 MDR tox inactive.
`Cc1ccc(C)c(N2CCN(CC3CC=CCC3)CC2)c1` (stereo not given) gave KB-3-1 tox inactive, SW480 rerep 0.8%, MCF10A rerep -0.2%, ELG1 DNA repair -7.4% and KB-V1 MDR tox inactive.
For Fc1ccc2cnc(-c3ccccc3F)cc2c1 the results were KB-3-1 tox inactive, SW480 rerep -13.6%, MCF10A rerep 18.4µM*, ELG1 DNA repair inconclusive and KB-V1 MDR tox inactive.
For CC(=O)N/N=C/c1cc(C(C)C)cc(/C=N/NC(C)=O)c1O the results were KB-3-1 tox inactive, SW480 rerep 14.6µM*, MCF10A rerep 18.4µM*, ELG1 DNA repair 9.0% and KB-V1 MDR tox inconclusive.
Screening O=C(NN=C(c1ccccc1)c1ccccn1)c1ccccc1 returned KB-3-1 tox inconclusive, SW480 rerep 10.3µM*, MCF10A rerep inconclusive, ELG1 DNA repair inconclusive and KB-V1 MDR tox inconclusive.
O=C(CC(O)(CC(=O)OCc1ccccc1)C(=O)OCc1ccccc1)OCc1ccccc1 was read as KB-3-1 tox inactive, SW480 rerep 21.8%, MCF10A rerep 18.4µM* and KB-V1 MDR tox inactive.
Screening Cc1ccc(S(=O)(=O)NCC2CCC(C(=O)N3CCN(C)CC3)CC2)cc1 (stereo not given) returned KB-3-1 tox inactive, SW480 rerep inconclusive, MCF10A rerep 18.4µM*, ELG1 DNA repair 17.3% and KB-V1 MDR tox inactive.
`CCOc1ccc(Cl)cc1S(=O)(=O)N1CCC(C(=O)NC2CC2)CC1` gave KB-3-1 tox inactive, SW480 rerep -3.2%, MCF10A rerep 0.1%, ELG1 DNA repair -5.5% and KB-V1 MDR tox inconclusive.

Screening results deposited in PubChem by National Center for Advancing Translational Sciences (NCATS).
